Screening results (PubChem BioAssay)
D2 PAM-1: positively modulates the human D2 dopamine receptor allosterically | potentiation, % at 10 µM | HEK293 T-REx D2, calcium flux, EC20 dopamine potentiation | P14416 | hit rate 0.34% among 340,000;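 active means potentiation over 3 SD above the plate norm, cut at about 30% in these data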
Target sequence (P14416 whole entry, looked up): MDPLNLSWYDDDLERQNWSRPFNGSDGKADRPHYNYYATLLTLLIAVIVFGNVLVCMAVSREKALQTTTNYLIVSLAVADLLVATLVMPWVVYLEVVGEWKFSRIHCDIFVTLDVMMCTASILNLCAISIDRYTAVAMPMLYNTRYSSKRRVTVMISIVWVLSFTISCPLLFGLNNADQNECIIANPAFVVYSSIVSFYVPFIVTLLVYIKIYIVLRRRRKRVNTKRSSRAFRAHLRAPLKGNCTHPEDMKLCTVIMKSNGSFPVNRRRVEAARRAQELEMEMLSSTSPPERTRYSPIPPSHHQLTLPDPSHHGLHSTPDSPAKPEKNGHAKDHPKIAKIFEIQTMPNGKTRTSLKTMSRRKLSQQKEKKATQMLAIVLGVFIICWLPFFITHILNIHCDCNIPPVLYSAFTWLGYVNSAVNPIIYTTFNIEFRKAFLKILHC
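Cells plated with tetracycline inducer and held overnight at 30 C; calcium dye loaded 30–90 min at room temperature; baseline taken, compound added and read 180 s; EC20 dopamine then added and read 180 s.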
D2 ag-1: activates the human D2 dopamine receptor; AID 485358; P14416; activation, % at 2 µM; HEK293 T-REx D2 cells, calcium flux agonist mode; hit rate 0.53% among 340,000;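 active means activation over 3 SD above normal in the single-dose calcium agonist read, cut at about 30% in these data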
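HEK293 Trex D2 cells, tetracycline-induced, o/n 30 C 5% CO2; no-wash Ca dye, RT 30–90 min; 10-cycle baseline, 23 nl cpd added, kinetic Ca read 180 s; agonist hits = positive Ca response.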
D2 ag-2: activates the human D2 dopamine receptor. P14416. DiscoveRx PathHunter D2 beta-arrestin, luminescence, 90 min; 100% = 57 uM dopamine signal. activation, % (no concentration beside the values). hit rate 0.084% among 360,000; in the data active means activation above about 40%
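Agonist mode: compounds alone added to overnight-plated D2 PathHunter cells for 90 min at 37 C, with 57 uM final dopamine (EC100) defining full response. Beta-arrestin recruitment detected by chemiluminescent reagent, read after 1 h at ambient temperature.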
D2 antag: D2 dopamine receptor (human) antagonism; hit rate 2% among 340,000; AID 485344; inhibition, % at 10 µM; HEK293 TREx D2 cells, calcium flux, dopamine EC80; in the data active means inhibition above about 30%; inactive means below that, where a call was filed
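Read-out: kinetic calcium fluorescence (1 cycle/s) in inducible HEK293 T-REx D2 cells after an EC80 dopamine addition that followed 180 s compound preincubation. Loss of the dopamine response indicates antagonism.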
D2 PAM-2: potentiates the human D2 dopamine receptor allosterically | DiscoveRx D2 beta-arrestin cells, luminescence, 90 min; 100% = 57 uM dopamine signal | hit rate 0.23% among 360,000 | P14416 | potentiation, % (test concentration not listed); in the data active means potentiation above about 50%
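PathHunter beta-arrestin assay in DiscoveRx D2 cells. Compounds were added with an EC20 of dopamine (50 nM final) for 90 min at 37 deg C. Luminescence was read 1 h after detection reagent, with 57 uM dopamine as the EC100 control.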
Large screens that a line does not name were inactive; ! = a repeat was not active. In the library only some 2.4% were active in any assay of this set; here they are far more common.

Fc1ccccc1OCCCN1CCOCC1	D2 antag 31
COc1cc(/C=N/Nc2ccc3ccccc3c2)ccc1OC(=O)c1ccco1	D2 PAM-2 50.6
CCC(=O)Nc1nc(-c2ccc3c(c2)OCCO3)cs1	D2 antag 32
O=C(CN1CCc2ccccc21)NC(=O)NC1CCCCC1	D2 antag 32.6
CCOC(=O)c1cc(-c2ccc(C)o2)n[nH]1	D2 antag 30
CC(=O)Nc1ccc(OC(=O)c2ccc(Br)c([N+](=O)[O-])c2)cc1	D2 antag 30
CN(C(=O)COc1ccc(Br)cc1Cl)C1CCCCC1	none
CC(=O)Nc1ccc(N2CCCC2)cc1	none
FC(F)(F)c1ccc(Cl)c(N/N=C/c2ccc(N3CCOCC3)s2)c1	D2 ag-2 inconclusive, D2 PAM-2 72 (no result: D2 PAM-1, D2 ag-1, D2 antag)
O=C(O)c1ccccc1-c1ccc(/C=c2\sc3nc4cc(Br)cnc4n3c2=O)o1	none
COc1cccc(NC(=O)/C=C/c2ccc(S(=O)(=O)N3CCOCC3)cc2)c1	D2 antag 47.3
Cc1cccc(C(=O)Nc2ccc(OCc3cc(=O)n4ccsc4n3)cc2)c1	none (no result: D2 ag-2, D2 antag, D2 PAM-2)
CN1CCN(C(=S)c2ccc(-c3cccc([N+](=O)[O-])c3)o2)CC1	none
CC(=O)c1c(C)[nH]c(C(=O)N(C)CC(=O)Nc2ccc(Cl)c(C(F)(F)F)c2)c1C	D2 antag 39
COCCn1c(SCC(=O)c2ccccc2)nc2cc(C(=O)NC3CCCC3)ccc2c1=O	none (no result: D2 ag-2, D2 antag, D2 PAM-2)
CCCNC(=O)C(CC)NC(=O)c1ccc(C#N)cc1 (configuration not stated)	none
O=C(CSc1nc2c([nH]c3ccccc32)c(=O)n1-c1ccccc1)Nc1ccccc1F	none (no result: D2 ag-1, D2 ag-2, D2 antag, D2 PAM-2)
COc1ccccc1Nc1nn2c(=O)c3ccc(C(=O)N4CCCC(C)C4)cc3nc2s1 (configuration not stated)	D2 PAM-1 37!
c1ccc(-c2ccccc2OCCOCCN2CCNCC2)cc1	none
O=C(CSc1nc2c([nH]c3ccccc32)c(=O)n1-c1ccc(Cl)cc1)N1CCOCC1	none (no result: D2 ag-2, D2 antag, D2 PAM-2)
CC(C)(CN1CCN(Cc2ccccc2)CC1)NS(=O)(=O)c1ccccc1	D2 antag 41
N#CC(C#N)=C1C=C2C=C(N3CCCCCC3)CCC2CC1 (configuration not stated)	D2 ag-1 153.9, D2 ag-2 inconclusive, D2 antag 82.9
COc1ccc(C(CNC(=O)c2ccc(-c3nc4ccccc4s3)o2)N2CCCC2)cc1 (configuration not stated)	none
OCCN(Cc1ccccc1)CC1CCCCC1	none
O=C(COC(=O)c1c(F)cccc1F)Nc1ccc2[nH]c(=O)[nH]c2c1	D2 antag 64.7
COc1ccc2oc(C(=O)OC(C)C(=O)NC3(C#N)CCCCC3)c(C)c2c1 (configuration not stated)	none
Cc1ccc(NC(=O)Cn2c(=O)n(Cc3ccc4c(c3)OCO4)c(=O)c3ccc(C(=O)NC4CCCCC4)cc32)c(C)c1	none (no result: D2 ag-2, D2 antag, D2 PAM-2)
CCOC(=O)c1c(-c2ccccc2)oc2ccc(OCC(O)CN(C)C)cc12 (configuration not stated)	none
CC1(C)CC(=O)C(=Cc2cn(-c3ccccc3)nc2-c2ccc(Cl)cc2)C(=O)C1	D2 antag 32.3
CCCCCCCC(=O)N/N=C(\C)c1ccc(O)cc1O	D2 antag 71.8
CN(Cc1ccccc1)C(=C(Cl)Cl)C(=C1NCCN1)[N+](=O)[O-]	D2 antag 34
COc1ccccc1CNS(=O)(=O)c1c(C(=O)N2CCCC2)c(C)n(C)c1C	none
O=c1[nH]c(=O)n(C2CCCO2)cc1F (configuration not stated)	D2 antag 32
O=C(O)[C@H]1CCCC[C@H]1C(=O)NCCc1ccccc1	D2 antag 45
Cc1cc(NC(=O)c2ccc(Cn3cc([N+](=O)[O-])cn3)o2)no1	none (no result: D2 PAM-1, D2 ag-1, D2 antag)
Cc1cc(NC(=O)Nc2ccc(F)cc2)no1	D2 PAM-1 40.1
Cc1cc(C(N)=O)c2cc(Br)ccc2n1	D2 PAM-1 39
CCOC(=O)N1CCN(Cc2ccccn2)CC1	D2 PAM-1 44
COc1ccc(CN2CCN(c3ccccc3OC)CC2)c(OC)c1	D2 antag 91.2
CC(C)N1CCc2c(sc(NC(=S)NC(=O)c3ccccc3)c2C#N)C1	none
Cc1cccc(/C(N)=N/OC(=O)c2ccco2)c1	D2 PAM-2 56.1
Clc1ccccc1CN1CCN(CCCc2ccccc2)CC1	D2 antag 65
Nn1c(SCCOc2ccccc2)nnc1-c1cccnc1	D2 antag 33
COCCn1nnnc1CN1CCSCC1	none
Cc1ccc(C(=O)O/N=C(\N)Cc2cccs2)cc1[N+](=O)[O-]	D2 ag-2 inconclusive
Cc1coc2c1c(C)cc1oc(=O)c(Cc3ccccc3)c(C)c12	D2 antag 43
COc1ccccc1C1CCN(c2ccc(CO)cc2[N+](=O)[O-])CC1	none
COc1cccc(C(=O)Nc2ccc(-c3cn4cccnc4n3)cc2)c1OC	none (no result: D2 ag-2, D2 antag, D2 PAM-2)
Cc1ccc(C)c(N2CCN(C(=O)CN3C(=S)NC(C)(C)CC3C)CC2)c1 (configuration not stated)	D2 antag 41
CCN1/C(=C/c2ccc3cc(C)ccc3[n+]2CC)Sc2cc(C)ccc21	D2 antag 35
O=C(NCC1CC1)c1csc([C@@H]2O[C@H](CO)[C@H](O)[C@H](O)[C@H]2O)n1	none (no result: D2 PAM-1, D2 ag-1, D2 antag)
CC1(C(=O)NS(=O)(=O)c2ccc(F)cc2F)CCN1C(=O)C/C=C/c1ccccc1 (configuration not stated)	none (no result: D2 PAM-1, D2 ag-1, D2 antag)
O=C(CCN1CCOCC1)NNC(=O)c1ccc([N+](=O)[O-])cc1[N+](=O)[O-]	D2 PAM-2 59 (no result: D2 PAM-1, D2 ag-1, D2 antag)
Cc1ccc(C)c(NC(=S)N2CCC(NC(=O)c3ccco3)CC2)c1	none
COc1ccc(N(CC(C)C)S(=O)(=O)c2nnc(NC(=O)c3cccs3)s2)cc1	none (no result: D2 ag-2, D2 antag, D2 PAM-2)
OCCN(Cc1ccccc1)CC1CC2C=CC1C2 (configuration not stated)	D2 antag 37
CCOc1cc(C(=O)O/N=C(\N)c2ccc([N+](=O)[O-])cc2)cc(OCC)c1OCC	D2 ag-2 inconclusive, D2 PAM-2 76.4
Cc1oc2ccc(O)cc2c1C(=O)c1ccc([N+](=O)[O-])cc1	D2 PAM-2 53.6
CC(=O)N(CC#CCN(C(C)=O)c1ccccc1)c1ccccc1	none (no result: D2 PAM-1, D2 ag-1, D2 antag)
